PubChem BioAssay (EPA / NIEHS)
Calls of active or inactive are those of the source. The calls were made as follows: active = hit-call score of the fitted dose curve at least 0.9, where 1 is the maximum; inactive = score below 0.9.

Experiments:
[1] = molecular target: Transcription factor E2F1 (Homo sapiens) (UniProt Q01094); experiment: ATG_E2F_CIS: Attagene CIS-FACTORIAL HepG2 Assay for human E2F Transcription Factor 1 (AID 2282935); settings: HepG2 Attagene cis-reporter, E2F reporter RNA transcripts; actives raise or lower the signal
How it was run: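 Measures reporter transcript levels via RT-PCR with capillary electrophoresis detection in HepG2 cells harboring cis-regulated reporter units; 24 h post-dose; bidirectional curve fitting with DMSO as baseline.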

[2] = ATG_E_Box_CIS: Attagene CIS-FACTORIAL HepG2 Assay for human Enhancer Box (E-box) (AID 2282936); settings: HepG2 E-box cis-reporter transcription, actives raise or lower the signal
How it was run: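 First, HepG2 cells receive multiple cis-regulated reporter constructs by transient transfection. Next, chemicals are applied for 24 h. Finally, reporter mRNA is quantified via RT-PCR and capillary electrophoresis, with DMSO as baseline.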

[3] = ATG_M_61_CIS: Attagene CIS-FACTORIAL HepG2 Assay for M61 Transcription Factor (Internal Marker) (AID 2282937); settings: HepG2 Attagene CIS-FACTORIAL M61 internal marker reporter; actives raise or lower the signal
How it was run: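 Human liver HepG2, transient MRTU transfection (cis promoter elements), 24 h compound. Total RNA → oligo(dT) RT → PCR → FAM label → HpaI → CE. Internal background marker; bidirectional fitting, DMSO = baseline.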

[4] = ATG_M_19_CIS: Attagene CIS-FACTORIAL HepG2 Assay for M19 Transcription Factor (Internal Marker) (AID 2282939); settings: HepG2 Attagene CIS-FACTORIAL M19 internal marker reporter; actives raise or lower the signal
How it was run: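 Following a 24 h exposure, RNA from transfected HepG2 cells was reverse-transcribed, PCR-amplified with reporter-specific primers, end-labelled with 6-FAM and HpaI-digested before capillary separation. Values represent gain or loss versus DMSO.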

[5] = ATG_ERE_CIS: Attagene CIS-FACTORIAL HepG2 Assay for Estrogen Response Element (ERE) (AID 2282940); settings: HepG2 ERE cis-reporter, Attagene RNA transcript; actives raise or lower the signal
How it was run: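 HepG2, transient cis-reporter units, 24 h exposure. RNA isolated, oligo(dT) RT, reporter-specific PCR, FAM extension, HpaI cut, CE detection. Gain/loss-of-signal vs DMSO.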

[6] = ATG_Ets_CIS: Attagene CIS-FACTORIAL HepG2 Assay for human Erythroblast Transformation Specific (ETS) (AID 2282941); settings: HepG2 ETS cis-reporter transcription, actives raise or lower the signal
How it was run: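 After transient cis-reporter transfection, HepG2 cells receive test chemical for 24 h. Reporter mRNA levels, measured by RT-PCR and capillary electrophoresis fluorescence, are analysed bidirectionally relative to the DMSO baseline.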

[7] = molecular target: Hepatocyte nuclear factor 3-beta (Homo sapiens) (UniProt Q9Y261); experiment: ATG_FoxA2_CIS: Attagene CIS-FACTORIAL HepG2 Assay for human Forkhead box A2 (FOXA2) (AID 2282942); settings: HepG2 cis-reporter transcription factor activity, 24 h; actives raise or lower the signal
How it was run: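 Transient MRTU transfection of HepG2 liver cells; 24 h treatment; total RNA → oligo(dT) RT → PCR → FAM primer extension → HpaI cut → CE. Bidirectional fit vs DMSO.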

[8] = ATG_FoxO_CIS: Attagene CIS-FACTORIAL HepG2 Assay for human Forkhead box O (FoxO) (AID 2282943); settings: HepG2 Attagene cis-reporter, FoxO element, mRNA; actives raise or lower the signal
How it was run: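 Transfected HepG2 reporter cells exposed to test chemical for 24 h; reporter RNA measured by reverse transcription, PCR and fluorescent capillary electrophoresis; curves fitted for increases and decreases against DMSO.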

[9] = ATG_GATA_CIS: Attagene CIS-FACTORIAL HepG2 Assay for human GATA Binding Protein (AID 2282944); settings: HepG2 GATA cis-element reporter, Attagene multiplex mRNA; actives raise or lower the signal
How it was run: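 DMSO serves as negative control and baseline for bidirectional fitting of reporter mRNA changes. HepG2 cells bearing transiently transfected cis-promoter reporters were exposed 24 h; transcripts detected via RT-PCR and capillary electrophoresis.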

[10] = ATG_GLI_CIS: Attagene CIS-FACTORIAL HepG2 Assay for human Zinc Finger Protein GLI1 (AID 2282945); settings: HepG2, Attagene cis-factorial reporter mRNA, GLI element; actives raise or lower the signal
How it was run: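 Transiently transfected HepG2 cells report endogenous transcription factor activity via cis-element-driven reporter units. After 24 h compound exposure, reporter mRNA was measured by RT-PCR with capillary electrophoresis; bidirectional fitting against DMSO baseline.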

[11] = molecular target: Bile acid receptor (Homo sapiens) (UniProt Q96RI1); experiment: ATG_IR1_CIS: Attagene CIS-FACTORIAL HepG2 Assay for human Nuclear Receptor Subfamily 1 Group H Member 4 (NR1H4), IR1 submotif (AID 2282946); settings: IR1 reporter transcription, actives raise or lower the signal
How it was run: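 HepG2 cells transiently transfected with multiple cis-promoter-driven reporter units to measure endogenous transcription factor activity; 24 h exposure. Reporter mRNA read by RT-PCR, FAM labelling, HpaI digestion and capillary electrophoresis. Bidirectional fit versus DMSO.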

[12] = ATG_GRE_CIS: Attagene CIS-FACTORIAL HepG2 Assay for human Glucocorticoid Response Elements (GRE) (AID 2282947); settings: HepG2 GRE cis-reporter, Attagene multiplex mRNA; actives raise or lower the signal
How it was run: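 Endogenous transcription factor activity is read through cis-element reporter constructs transiently transfected into HepG2 cells. After 24 h treatment, labelled RT-PCR products are resolved by capillary electrophoresis; DMSO sets baseline for bidirectional curve fitting.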

[13] = ATG_ISRE_CIS: Attagene CIS-FACTORIAL HepG2 Assay for human Interferon Regulatory Factor 1 (IRF1) binding to an Interferon-Stimulated Response Element (ISRE) (AID 2282948); settings: HepG2 ISRE cis-reporter (Attagene), mRNA transcription readout; actives raise or lower the signal
How it was run: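 Quantitation relies on labelled RT-PCR fragments separated by capillary electrophoresis. Human HepG2 cells bearing cis-promoter reporter constructs were treated 24 h; DMSO served as baseline for bidirectional fitting.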

[14] = ATG_M_32_CIS: Attagene CIS-FACTORIAL HepG2 Assay for M32 Transcription Factor (Internal Marker) (AID 2282949); settings: HepG2 Attagene cis-factorial M32 reporter, mRNA; actives raise or lower the signal;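 also: background control marker of the multiplexed CIS panel rather than a real target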
How it was run: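 Internal background marker read-out: RT-PCR/capillary electrophoresis fluorescence of reporter transcripts from transiently transfected HepG2 cells after 24 h chemical exposure. Activity fitted bidirectionally relative to DMSO negative control.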

[15] = ATG_M_06_CIS: Attagene CIS-FACTORIAL HepG2 Assay for M06 Transcription Factor (Internal Marker) (AID 2282950); settings: HepG2 Attagene CIS-FACTORIAL M06 internal marker reporter; actives raise or lower the signal
How it was run: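 Fluorescence-labelled RT-PCR products from cis-promoter reporter units, cut with HpaI and resolved by capillary electrophoresis, give the signal. Cells are human HepG2, dosed for 24 h. Serves as background control, fitted relative to DMSO.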

[16] = molecular target: Hypoxia-inducible factor 1-alpha (Homo sapiens) (UniProt Q16665); experiment: ATG_HIF1a_CIS: Attagene CIS-FACTORIAL HepG2 Assay for human Hypoxia Inducible Factor 1 (HIF1A) (AID 2282951); settings: HepG2 Attagene cis-factorial HIF1a reporter transcription; actives raise or lower the signal
How it was run: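 Transient MRTU transfection of human HepG2 liver cells, 24 h compound treatment, then total RNA isolation, oligo(dT) reverse transcription, PCR amplification, fluorescent labelling and capillary electrophoresis of reporter fragments. Gain or loss relative to DMSO.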

[17] = molecular target: Hepatocyte nuclear factor 6 (Homo sapiens) (UniProt Q9UBC0); experiment: ATG_HNF6_CIS: Attagene CIS-FACTORIAL HepG2 Assay for human Hepatocyte Nuclear Factor 6 (HNF6) (AID 2282952); settings: HepG2 Attagene cis-factorial HNF6 reporter transcription; actives raise or lower the signal
How it was run: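 Cells are HepG2 carrying transiently transfected cis-promoter reporter units. Treatment lasts 24 h, after which reporter transcripts are reverse-transcribed, amplified, FAM-labelled and sized by capillary electrophoresis. DMSO serves as baseline.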

[18] = ATG_MRE_CIS: Attagene CIS-FACTORIAL HepG2 Assay for human Metal Responsive Element (MRE) (AID 2282954); settings: HepG2 MRE cis-reporter transcription, Attagene multiplex; actives raise or lower the signal
How it was run: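 Fluorescent reporter fragments separated by capillary electrophoresis give mRNA induction for the MRE unit after 24 h treatment of transfected HepG2 cells. Endogenous transcription-factor activity is read; DMSO serves as negative control and baseline.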

[19] = molecular target: Heat shock factor protein 1 (Homo sapiens) (UniProt Q00613); experiment: ATG_HSE_CIS: Attagene CIS-FACTORIAL HepG2 Assay for human Heat Shock Transcription Factor 1 (HSE) (AID 2282953); settings: HepG2 HSE cis-reporter, Attagene RNA transcription; actives raise or lower the signal
How it was run: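 After a 24 h incubation with test chemical, transfected HepG2 cells were harvested for RNA; reporter transcripts were measured by RT-PCR and capillary electrophoresis. Values reflect gain or loss of signal relative to DMSO.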

Measured: AC50

Hepatocyte nuclear factor 3-beta (Homo sapiens), sequence (Q9Y261 whole entry, looked up): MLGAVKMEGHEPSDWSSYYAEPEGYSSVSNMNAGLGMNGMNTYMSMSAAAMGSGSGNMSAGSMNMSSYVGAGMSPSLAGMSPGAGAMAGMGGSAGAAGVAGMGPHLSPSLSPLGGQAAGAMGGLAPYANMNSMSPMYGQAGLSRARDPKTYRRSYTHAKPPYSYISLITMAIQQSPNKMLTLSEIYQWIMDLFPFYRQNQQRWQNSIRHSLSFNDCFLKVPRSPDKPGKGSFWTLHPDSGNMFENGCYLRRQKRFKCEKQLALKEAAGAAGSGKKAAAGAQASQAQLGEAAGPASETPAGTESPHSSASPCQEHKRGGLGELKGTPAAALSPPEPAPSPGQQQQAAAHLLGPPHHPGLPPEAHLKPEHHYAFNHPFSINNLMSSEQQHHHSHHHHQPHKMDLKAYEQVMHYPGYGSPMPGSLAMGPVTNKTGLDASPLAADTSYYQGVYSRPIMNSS
Hypoxia-inducible factor 1-alpha (Homo sapiens), sequence (Q16665 whole entry, looked up, the tested form may be a part): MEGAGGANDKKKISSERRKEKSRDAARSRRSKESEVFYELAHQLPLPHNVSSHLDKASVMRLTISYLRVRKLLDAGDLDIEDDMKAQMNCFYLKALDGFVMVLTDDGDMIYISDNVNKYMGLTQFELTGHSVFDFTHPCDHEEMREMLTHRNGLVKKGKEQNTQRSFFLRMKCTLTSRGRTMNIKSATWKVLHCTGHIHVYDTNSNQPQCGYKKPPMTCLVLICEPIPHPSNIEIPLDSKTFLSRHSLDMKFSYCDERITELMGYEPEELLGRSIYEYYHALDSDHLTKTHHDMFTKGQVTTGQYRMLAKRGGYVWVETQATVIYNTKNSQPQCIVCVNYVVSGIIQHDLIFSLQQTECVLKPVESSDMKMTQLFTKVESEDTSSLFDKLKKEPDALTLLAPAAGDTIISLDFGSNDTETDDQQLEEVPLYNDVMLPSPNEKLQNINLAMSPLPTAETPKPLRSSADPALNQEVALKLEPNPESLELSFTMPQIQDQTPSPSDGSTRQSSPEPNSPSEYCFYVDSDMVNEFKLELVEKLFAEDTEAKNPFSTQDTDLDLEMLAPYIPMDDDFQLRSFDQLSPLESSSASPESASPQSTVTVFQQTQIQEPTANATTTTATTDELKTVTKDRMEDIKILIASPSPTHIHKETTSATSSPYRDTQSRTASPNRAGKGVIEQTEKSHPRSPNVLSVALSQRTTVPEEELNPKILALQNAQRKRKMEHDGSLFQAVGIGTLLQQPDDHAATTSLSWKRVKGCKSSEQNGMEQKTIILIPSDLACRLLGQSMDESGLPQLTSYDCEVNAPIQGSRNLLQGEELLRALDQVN
Transcription factor E2F1 (Homo sapiens), sequence (Q01094 whole entry, looked up): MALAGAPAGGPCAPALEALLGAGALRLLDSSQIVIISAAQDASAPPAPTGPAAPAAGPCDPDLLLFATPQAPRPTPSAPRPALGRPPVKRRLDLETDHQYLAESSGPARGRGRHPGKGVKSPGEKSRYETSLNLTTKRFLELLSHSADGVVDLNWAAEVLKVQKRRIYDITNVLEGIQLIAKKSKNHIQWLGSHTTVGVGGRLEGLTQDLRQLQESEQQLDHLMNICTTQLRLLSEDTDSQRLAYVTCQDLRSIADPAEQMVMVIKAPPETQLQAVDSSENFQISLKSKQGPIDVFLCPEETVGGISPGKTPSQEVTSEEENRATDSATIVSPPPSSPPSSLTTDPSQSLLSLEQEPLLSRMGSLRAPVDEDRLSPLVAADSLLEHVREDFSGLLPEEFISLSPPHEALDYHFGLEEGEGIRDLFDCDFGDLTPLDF
Heat shock factor protein 1 (Homo sapiens), sequence (Q00613 whole entry, looked up): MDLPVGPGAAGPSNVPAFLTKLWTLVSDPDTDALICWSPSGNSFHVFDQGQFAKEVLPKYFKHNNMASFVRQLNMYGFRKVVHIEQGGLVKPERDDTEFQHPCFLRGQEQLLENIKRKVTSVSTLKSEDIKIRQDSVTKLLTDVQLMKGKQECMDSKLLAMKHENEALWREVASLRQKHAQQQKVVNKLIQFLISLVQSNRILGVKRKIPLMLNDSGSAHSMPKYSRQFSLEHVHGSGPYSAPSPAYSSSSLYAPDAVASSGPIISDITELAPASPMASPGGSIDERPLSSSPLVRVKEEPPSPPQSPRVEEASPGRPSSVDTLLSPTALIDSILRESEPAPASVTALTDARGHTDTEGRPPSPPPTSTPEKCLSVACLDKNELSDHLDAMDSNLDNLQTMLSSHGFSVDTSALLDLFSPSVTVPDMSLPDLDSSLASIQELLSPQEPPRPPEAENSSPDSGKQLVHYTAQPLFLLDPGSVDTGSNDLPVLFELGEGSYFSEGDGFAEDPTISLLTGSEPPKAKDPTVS
Hepatocyte nuclear factor 6 (Homo sapiens), sequence (Q9UBC0 whole entry, looked up): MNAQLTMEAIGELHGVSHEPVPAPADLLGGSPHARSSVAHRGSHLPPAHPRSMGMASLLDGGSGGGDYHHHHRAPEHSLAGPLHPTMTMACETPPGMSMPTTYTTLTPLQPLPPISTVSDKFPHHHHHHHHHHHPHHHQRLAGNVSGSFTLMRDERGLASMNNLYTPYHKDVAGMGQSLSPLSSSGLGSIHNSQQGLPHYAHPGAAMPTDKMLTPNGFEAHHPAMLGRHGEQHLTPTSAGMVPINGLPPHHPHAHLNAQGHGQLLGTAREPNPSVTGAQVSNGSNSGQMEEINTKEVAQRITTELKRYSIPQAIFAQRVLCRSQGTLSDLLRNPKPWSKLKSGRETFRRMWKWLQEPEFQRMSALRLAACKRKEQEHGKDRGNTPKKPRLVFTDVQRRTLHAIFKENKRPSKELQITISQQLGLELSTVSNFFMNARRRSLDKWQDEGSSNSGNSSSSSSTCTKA
Bile acid receptor (Homo sapiens), sequence (Q96RI1 whole entry, looked up): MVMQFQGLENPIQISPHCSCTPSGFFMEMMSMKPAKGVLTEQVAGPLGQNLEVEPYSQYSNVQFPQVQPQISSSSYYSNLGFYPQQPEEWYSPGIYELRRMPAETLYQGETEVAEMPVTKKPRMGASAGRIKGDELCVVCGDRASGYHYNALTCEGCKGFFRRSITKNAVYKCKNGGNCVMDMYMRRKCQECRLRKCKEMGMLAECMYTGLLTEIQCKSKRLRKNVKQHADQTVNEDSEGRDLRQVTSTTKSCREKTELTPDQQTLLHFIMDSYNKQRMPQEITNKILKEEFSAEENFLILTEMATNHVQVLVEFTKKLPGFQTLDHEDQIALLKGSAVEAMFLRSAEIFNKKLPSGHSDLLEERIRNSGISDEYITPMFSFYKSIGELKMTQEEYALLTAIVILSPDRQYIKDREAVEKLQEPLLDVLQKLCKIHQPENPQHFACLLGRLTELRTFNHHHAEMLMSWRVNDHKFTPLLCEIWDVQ

CC(C)C1(C)N=C(c2nc3ccccc3cc2C(=O)O)NC1=O (stereo not drawn)
not listed: [19]
inactive: all other assays above

O=C(O)c1nc(Cl)ccc1Cl
not listed: [11] | [15] | [19]
inactive: all other assays above

CC(C)Oc1cc(-n2nc(C(C)(C)C)oc2=O)c(Cl)cc1Cl
active: [5] 12.8 µM | [18] 25.1 µM
not listed: [15] | [19]
inactive: all other assays above

COc1cnc(OC)n2nc(NS(=O)(=O)c3c(OCC(F)F)cccc3C(F)(F)F)nc12
not listed: [11]
inactive: all other assays above

CCc1nn(C)c(C(=O)NCc2ccc(C(C)(C)C)cc2)c1Cl
active: [18] 2.3 µM
not listed: [15] | [19]
inactive: all other assays above

COP(=S)(OC)Oc1nc(Cl)c(Cl)cc1Cl
active: [5] 33.5 µM | [10] 64.9 µM
not listed: [15] | [19]
inactive: all other assays above

COP(N)(=O)SC (stereo not drawn)
not listed: [15]
inactive: all other assays above

CS/C(C)=N/OC(=O)N(C)SN(C)C(=O)O/N=C(\C)SC
not listed: [15] | [19]
inactive: all other assays above
